From PubChem BioAssay (Tox21)
Records with an inconclusive call do not appear. Where a call stands in place of a potency, no number is given. Values without a mark were called inactive. Calls of active or inactive are those of the source. Unless noted, the call rests on the fitted dose curve; in most records, active means well fitted curve in the direction sought with a large enough effect in the repeat runs; inconclusive means weak or mixed curves; inactive means no such curve, though single readings can be large; an effect the other way counts as inactive or inconclusive.

How the values were obtained:
[1] = qHTS assay to identify small molecule antagonists of the thyroid receptor (TR) signaling pathway - cell viability counter screen (AID 743064); further: nearly all actives have a fitted effect of over 50% in size; further: potency means the concentration at half of the fitted maximal effect
In short: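 GH3.TRE-Luc rat pituitary cells dosed after 4 hr plating, co-stimulated with T3 at 1 nM final, incubated 23.5 h at 37 C. Viability measured in the same wells by CellTiter-Fluor fluorescence after 30 min further at 37 C.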

[2] = qHTS assay to identify small molecule antagonists of the thyroid receptor (TR) signaling pathway (AID 743065); further: nearly all actives have a fitted effect of over 55% in size; further: potency means the concentration at half of the fitted maximal effect
In short: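 GH3.TRE-Luc rat pituitary cells carrying two TR response elements driving luciferase were plated for 4 h, given compound plus 1 nM T3 (final), and incubated 23.5 h at 37 C. ONE-Glo luminescence measured reporter inhibition; CellTiter-Fluor fluorescence tracked cytotoxicity.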

[3] = test system: thyroid hormone receptor (rat, GH3 cells); experiment: qHTS assay to identify small molecule agonists of the thyroid receptor (TR) signaling pathway (AID 743066; calls by dose curve)
[4] = qHTS assay to identify small molecule antagonists of the estrogen receptor alpha (ER-alpha) signaling pathway - cell viability counter screen (AID 743074; calls by dose curve;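 further: HEK293 cells carrying ER-alpha-UAS-bla reporter stimulated with 17beta-estradiol; nearly all actives have a fitted effect of over 45% in size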)
[5] = qHTS assay to identify small molecule antagonists of the estrogen receptor alpha (ER-alpha) signaling pathway using the BG1 cell line - cell viability counter screen (AID 743081);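 further: compound given together with 17beta-estradiol as the ER stimulus; series mostly up to about 70 µM; nearly all actives have a fitted effect of over 45% in size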
Aromatase (Homo sapiens) = Aromatase (Homo sapiens) (UniProt P11511); experiment: qHTS assay to identify aromatase inhibitors (AID 743083); further: series mostly up to about 70 µM; nearly all actives have a fitted effect of over 55% in size
Chain of Aromatase (Homo sapiens) (P11511 whole entry, looked up): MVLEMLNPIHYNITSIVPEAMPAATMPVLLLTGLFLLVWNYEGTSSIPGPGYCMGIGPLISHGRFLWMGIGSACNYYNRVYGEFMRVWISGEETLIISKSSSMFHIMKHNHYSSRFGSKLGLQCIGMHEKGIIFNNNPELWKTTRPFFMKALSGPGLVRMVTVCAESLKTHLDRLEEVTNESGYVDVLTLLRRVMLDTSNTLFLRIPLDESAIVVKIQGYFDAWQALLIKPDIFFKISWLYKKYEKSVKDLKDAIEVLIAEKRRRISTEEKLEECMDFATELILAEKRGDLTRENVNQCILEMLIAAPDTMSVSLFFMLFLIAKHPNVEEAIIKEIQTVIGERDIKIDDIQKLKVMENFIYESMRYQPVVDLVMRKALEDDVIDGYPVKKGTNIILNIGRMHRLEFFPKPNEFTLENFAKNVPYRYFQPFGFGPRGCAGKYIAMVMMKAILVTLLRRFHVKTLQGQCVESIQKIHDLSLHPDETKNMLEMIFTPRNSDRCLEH

[6] = qHTS assay to identify aromatase inhibitors - cell viability counter screen (AID 743084);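 further: cells stimulated with testosterone during compound exposure; nearly all actives have a fitted effect of over 55% in size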
[7] = target: Aryl hydrocarbon receptor (Homo sapiens) (UniProt P35869); experiment: qHTS assay to identify small molecule that activate the aryl hydrocarbon receptor (AhR) signaling pathway (AID 743085); further: nearly all actives have a fitted effect of over 15% in size; further: potency means the concentration at half of the fitted maximal effect;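 on activation: HG2L7.5c1 human HepG2 liver cells with stably integrated DRE-driven firefly reporter; series mostly up to about 70 µM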
Chain of Aryl hydrocarbon receptor (Homo sapiens) (P35869 whole entry, looked up): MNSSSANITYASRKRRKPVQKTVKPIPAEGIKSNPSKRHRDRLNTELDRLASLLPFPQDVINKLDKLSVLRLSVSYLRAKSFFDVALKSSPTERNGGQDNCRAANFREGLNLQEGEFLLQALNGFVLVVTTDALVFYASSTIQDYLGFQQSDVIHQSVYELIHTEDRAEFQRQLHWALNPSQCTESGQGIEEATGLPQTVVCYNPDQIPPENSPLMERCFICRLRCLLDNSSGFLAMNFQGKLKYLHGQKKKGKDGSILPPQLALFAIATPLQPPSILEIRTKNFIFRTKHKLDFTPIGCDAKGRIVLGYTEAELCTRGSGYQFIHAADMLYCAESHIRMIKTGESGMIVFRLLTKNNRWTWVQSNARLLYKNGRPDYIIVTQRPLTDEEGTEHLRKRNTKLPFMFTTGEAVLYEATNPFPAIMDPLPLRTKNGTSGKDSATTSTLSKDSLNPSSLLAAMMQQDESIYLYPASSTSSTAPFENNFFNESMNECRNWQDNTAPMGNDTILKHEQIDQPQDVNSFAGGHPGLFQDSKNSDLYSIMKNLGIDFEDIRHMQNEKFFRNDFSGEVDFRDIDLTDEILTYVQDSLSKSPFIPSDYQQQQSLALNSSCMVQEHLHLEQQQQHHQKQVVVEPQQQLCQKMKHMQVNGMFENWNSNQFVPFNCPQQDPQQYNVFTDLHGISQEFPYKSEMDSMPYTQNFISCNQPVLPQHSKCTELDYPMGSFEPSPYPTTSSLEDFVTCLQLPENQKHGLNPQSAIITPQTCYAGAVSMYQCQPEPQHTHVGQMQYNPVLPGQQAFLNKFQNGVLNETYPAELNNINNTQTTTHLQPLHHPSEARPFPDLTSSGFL
In short: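 HepG2 cells stably carrying a 20-DRE firefly luciferase reporter (HG2L7.5c1) treated with compound for 24 hr at 37C. Luciferase read by ONE-Glo luminescence, with CellTiter-Fluor viability read first.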

[8] = qHTS assay to identify small molecule that activate the aryl hydrocarbon receptor (AhR) signaling pathway - cell viability counter screen (AID 743086);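 further: HepG2 liver cells carrying the AhR DRE luciferase reporter; series mostly up to about 70 µM; nearly all actives have a fitted effect of over 45% in size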
In short: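 HepG2-AhR-luc (HG2L7.5c1) cells, 4000/well, were preincubated 5 h at 37C, exposed to compound in qHTS format for 24 hr at 37C, then given CellTiter-Fluor for 30 min; viability was read as fluorescence in the reporter wells.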

[9] = target: Peroxisome proliferator-activated receptor gamma (Homo sapiens) (UniProt P37231); experiment: qHTS assay to identify small molecule agonists of the peroxisome proliferator-activated receptor gamma (PPARg) signaling pathway (AID 743094; active means well fitted activation curve with a large enough effect in the signal ratio in the repeat runs, not every such curve was filed as active; the % refers to the signal ratio)
Chain of Peroxisome proliferator-activated receptor gamma (Homo sapiens) (P37231 whole entry, looked up): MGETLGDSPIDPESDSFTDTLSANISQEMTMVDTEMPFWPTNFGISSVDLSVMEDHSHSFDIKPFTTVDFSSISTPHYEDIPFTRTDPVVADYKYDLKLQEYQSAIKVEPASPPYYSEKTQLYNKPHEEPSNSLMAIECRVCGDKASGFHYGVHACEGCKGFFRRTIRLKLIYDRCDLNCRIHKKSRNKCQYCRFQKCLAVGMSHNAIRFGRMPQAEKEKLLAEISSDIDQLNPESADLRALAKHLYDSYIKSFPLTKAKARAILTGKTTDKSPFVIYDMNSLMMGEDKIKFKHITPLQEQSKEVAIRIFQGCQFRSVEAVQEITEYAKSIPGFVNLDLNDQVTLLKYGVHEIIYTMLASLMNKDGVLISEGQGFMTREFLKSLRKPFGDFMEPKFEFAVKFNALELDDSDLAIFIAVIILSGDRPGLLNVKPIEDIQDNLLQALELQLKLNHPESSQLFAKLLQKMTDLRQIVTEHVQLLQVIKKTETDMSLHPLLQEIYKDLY
In short: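 GeneBLAzer PPARg UAS-bla HEK293H cells were plated, rested 5 h, then exposed to compounds for 17 h at 37C. Beta-lactamase activity was read by LiveBLAzer B/G FRET substrate fluorescence after 1 h at room temperature.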

[10] = target: Peroxisome proliferator-activated receptor gamma (Homo sapiens) (UniProt P37231); experiment: qHTS assay to identify small molecule antagonists of the peroxisome proliferator-activated receptor gamma (PPARg) signaling pathway (AID 743191; calls by dose curve; further: series mostly up to about 63 µM; nearly all actives have a fitted effect of over 30% in size)
In short: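 GeneBLAzer PPARg UAS-bla HEK293H cells carrying a UAS-driven beta-lactamase reporter were plated at 3000 cells/well, preincubated 5 h at 37C, then given compound for 17 h at 37C; LiveBLAzer B/G FRET substrate was read after 1 h at room temperature.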

[11] = qHTS assay for small molecule agonists of the antioxidant response element (ARE) signaling pathway (AID 743202; active means well fitted activation curve with a large enough effect in the signal ratio in the repeat runs, not every such curve was filed as active; the % refers to the signal ratio)
In short: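 Compounds delivered in DMSO to ARE-bla HepG2 cells (2,000 cells/well, pre-incubated 5 h) and left 16 h at 37 C. LiveBLAzer B/G FRET substrate then added for 2 h at RT before fluorescence reading.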

[12] = qHTS assay for small molecule agonists of the antioxidant response element (ARE) signaling pathway - cell viability counter screen (AID 743203; calls by dose curve; further: nearly all actives have a fitted effect of over 55% in size)
In short: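 ARE-bla HepG2 cells were plated, rested 5 h at 37C/5% CO2, then exposed to compounds in DMSO for 16 h. Viability was read as CellTiter-Glo luminescence after 30 min at room temperature, in the same wells as the ARE screen.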

[13] = qHTS assay for small molecule activators of the heat shock response signaling pathway - cell viability counter screen (AID 743209); further: nearly all actives have a fitted effect of over 50% in size
In short: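 HSE-bla HeLa cells plated overnight, then exposed to Tox21 compounds (23 nL in DMSO) for 5 h at 37 C. After the bla reporter read, CellTiter-Glo was added in the same wells and luminescence read after 30 min at room temperature.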

[14] = qHTS assay for small molecule activators of the heat shock response signaling pathway (AID 743210; active means well fitted activation curve with a large enough effect in the signal ratio in the repeat runs, with a control signal flat, not every such curve was filed as active; the % refers to the signal ratio;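 further: HeLa cells with beta-lactamase reporter driven by heat shock elements; series mostly up to about 63 µM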)
In short: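 Reporter gene assay: HeLa cells stably bearing an HSE-bla construct, compound treatment 5 h at 37 C, LiveBLAzer substrate 2.5 h at RT, fluorescence intensity.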

[15] = qHTS assay to identify small molecule antagonists of the peroxisome proliferator-activated receptor gamma (PPARg) signaling pathway - cell viability counter screen (AID 743194); further: nearly all actives have a fitted effect of over 55% in size
In short: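 PPARg-UAS-bla HEK293H cells were plated, rested 5 h at 37 C, then treated with compounds plus rosiglitazone (50 nM final) for 17 h at 37 C; viability was then read by CellTiter-Glo luminescence after 30 min at room temperature.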

SMILES	Potency [1]	Potency [2]	outcome [3]	Potency [4]	outcome [5]	outcome (Aromatase (Homo sapiens))	Potency [6]	Potency [7]	Potency [8]	Potency [9]	Potency [10]	Potency [11]	outcome [12]	outcome [13]	outcome [14]	outcome [15]	activation [11]	viability change, negative = cytotoxic [12]	activity change, negative = cytotoxicity [13]	activation [14]
CCCc1ncc(C[n+]2ccccc2C)c(N)n1	inactive	inactive	inactive	inactive	inactive	inactive	inactive	inactive	inactive	inactive	inactive	inactive	inactive	inactive	inactive	–	–	–	–	–
Nc1ccccn1	inactive	inactive	inactive	inactive	inactive	inactive	inactive	inactive	inactive	–	–	–	inactive	inactive	inactive	inactive	–	–	–	–
OCCc1ccccn1	inactive	inactive	inactive	inactive	inactive	inactive	inactive	–	inactive	inactive	–	–	inactive	inactive	inactive	inactive	–	–	–	–
CCN1CCOCC1	inactive	inactive	inactive	inactive	inactive	inactive	inactive	–	inactive	inactive	–	inactive	inactive	inactive	inactive	inactive	–	–	–	–
CCCCCCCCCCCCSC	inactive	inactive	inactive	inactive	inactive	inactive	inactive	inactive	inactive	inactive	inactive	–	inactive	inactive	inactive	–	–	–	–	–
NC(N)=NCCN1CCCCCCC1	inactive	inactive	inactive	inactive	inactive	inactive	inactive	inactive	inactive	–	–	–	–	–	–	–	4.68% [at 0.756 µM]	-0.232% [at 0.756 µM]	-20.4% [at 0.55 µM]	-0.075% [at 0.55 µM]
[Ca+2]	inactive	inactive	inactive	inactive	inactive	inactive	inactive	inactive	inactive	inactive	inactive	–	inactive	inactive	inactive	inactive	–	–	–	–
CC(C)C[C@@H](N)C(=O)O	inactive	inactive	inactive	inactive	inactive	inactive	inactive	–	inactive	inactive	–	inactive	inactive	inactive	inactive	–	–	–	–	–
CC(C)NNC(=O)c1ccncc1	inactive	inactive	inactive	inactive	inactive	inactive	inactive	–	inactive	inactive	inactive	–	inactive	inactive	inactive	–	–	–	–	–
C[N+]12CCC(CC1)C(OC(=O)C(O)(c1ccccc1)c1ccccc1)C2 (stereo unspecified)	inactive	inactive	inactive	inactive	inactive	–	inactive	–	inactive	inactive	inactive	–	inactive	inactive	–	inactive	–	–	–	–
c1ccc(CCc2ccccc2)cc1	inactive	inactive	inactive	inactive	inactive	inactive	inactive	inactive	inactive	inactive	inactive	–	inactive	inactive	inactive	–	–	–	–	–
CCN(C=O)CC	inactive	inactive	inactive	inactive	inactive	–	–	–	inactive	–	–	–	inactive	inactive	inactive	inactive	–	–	–	–
CCO[Si](OCC)(OCC)c1ccccc1	inactive	inactive	inactive	inactive	inactive	–	–	–	inactive	–	–	–	inactive	inactive	inactive	inactive	–	–	–	–
CC[N+](CC)(CC)CCOc1cccc(OCC[N+](CC)(CC)CC)c1OCC[N+](CC)(CC)CC	inactive	inactive	inactive	inactive	inactive	inactive	inactive	inactive	inactive	–	–	inactive	inactive	inactive	inactive	inactive	–	–	–	–
NC(=O)N1c2ccccc2CC(=O)c2ccccc21	13.3 µM (active)	11.9 µM (active)	inactive	inactive	inactive	–	–	–	inactive	–	–	–	inactive	inactive	inactive	inactive	–	–	–	–
COc1c(N2CCNC(C)C2)c(F)cc2c(=O)c(C(=O)O)cn(C3CC3)c12 (stereo unspecified)	inactive	inactive	inactive	inactive	inactive	inactive	inactive	inactive	inactive	inactive	inactive	–	inactive	inactive	inactive	inactive	–	–	–	–
CCCc1nn(C)c2c(=O)[nH]c(-c3cc(S(=O)(=O)N4CCN(C)CC4)ccc3OCC)nc12	inactive	inactive	inactive	inactive	inactive	inactive	inactive	–	inactive	inactive	inactive	inactive	inactive	inactive	inactive	–	–	–	–	–
Nc1ccncc1N	inactive	inactive	inactive	inactive	inactive	inactive	inactive	2.66 µM (active)	inactive	inactive	inactive	inactive	inactive	inactive	inactive	–	–	–	–	–
COc1ccccc1OCC1CNC(=O)O1 (stereo unspecified)	inactive	inactive	inactive	inactive	inactive	inactive	inactive	inactive	inactive	inactive	–	–	inactive	inactive	inactive	inactive	–	–	–	–
